Inconclusive results are not listed. Active and inactive are the calls of the source. Unless noted, calls come from the whole dose curve; as a rule, active = well fitted curve in the direction sought with a large enough effect in the repeat runs; inconclusive = weak or mixed curves; inactive = no such curve, though single readings can be large; an effect the other way counts as inactive or inconclusive.
Legend:
[1] = qHTS assay to identify small molecule antagonists of the vitamin D receptor (VDR) signaling pathway - cell viability counter screen (AID 743225); note: % is set by controls: 0 for no effect and ±100 for the full control effect; nearly all actives have a fitted effect of over 50% in size
In short: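 Parallel cytotoxicity test: VDR-UAS-bla HEK 293T, 3 nM (final) 1-alpha,25-dihydroxyvitamin D3 with test compound, 16 h, 37C. Endpoint is CellTiter-Glo luminescence in the same wells.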

[2] = qHTS assay to identify small molecule agonists of the NFkB signaling pathway - cell viability counter screen (AID 1159515; calls by dose curve; note: series mostly up to about 61 µM; % is set by controls: 0 for no effect and ±100 for the full control effect; nearly all actives have a fitted effect of over 55% in size)
In short: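 Multiplexed viability readout: after the 5 hr compound exposure and 1.5 hr FRET substrate step, CellTiter-Glo reagent went into the same NFkB-bla ME-180 wells; ATP luminescence was measured after 30 min at room temperature.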

[3] = qHTS assay to identify small molecule agonists of the endoplasmic reticulum stress response signaling pathway (AID 1159516; active = well fitted activation curve with a large enough effect in the signal ratio in the repeat runs, not every such curve was filed as active; the % refers to the signal ratio; note: potency is the fitted concentration of half-maximal effect)
In short: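 Tox21 10K library screened in quantitative HTS format on ESRE-bla HeLa cells, a beta-lactamase reporter under ER stress response element control; 5 hr treatment, FRET read.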

[4] = qHTS assay to identify small molecule agonists of the endoplasmic reticulum stress response signaling pathway - cell viability counter screen (AID 1159517; calls by dose curve; note: series mostly up to about 61 µM; % is set by controls: 0 for no effect and ±100 for the full control effect; nearly all actives have a fitted effect of over 50% in size)
In short: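 Counter-screen wells were identical to the reporter wells. Cells were plated at 1,500 per well and dosed for 5 hr, then read for luminescence 30 min after CellTiter-Glo addition.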

[5] = molecular target: Nuclear receptor ROR-gamma (Homo sapiens) (UniProt P51449); test: qHTS assay to identify small molecule antagonists of the retinoid-related orphan receptor gamma (ROR-gamma) signaling pathway (AID 1159521; note: nearly all actives have a fitted effect of over 50% in size; note: potency is the fitted concentration of half-maximal effect)
In short: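 Decreased RORE-driven luciferase luminescence indicates antagonism. Tet-on RORγ CHO cells received compound, then 1 uM final doxycycline 2 h later; signal read after 16 h incubation.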

[6] = qHTS assay to identify small molecule agonists of the AP-1 signaling pathway - cell viability counter screen (AID 1159525; calls by dose curve; note: nearly all actives have a fitted effect of over 55% in size)
In short: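 AP-1-bla ME-180 cells in Opti-MEM with 0.5% dialyzed FBS, compound exposure 5 h at 37 C in 15-point titration. Viability read in the same wells as ATP content by CellTiter-Glo luminescence, normalised to tetra-n-octylammonium bromide and DMSO controls.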

[7] = qHTS assay to identify small molecule agonists of the AP-1 signaling pathway (AID 1159526; calls by dose curve; note: % is set by controls: 0 for no effect and ±100 for the full control effect)
[8] = molecular target: Retinoic acid receptor RXR-alpha (Homo sapiens) (UniProt P19793); test: qHTS assay to identify small molecule agonists of the RXR signaling pathway (AID 1159527; calls by dose curve; note: % is set by controls: 0 for no effect and ±100 for the full control effect; nearly all actives have a fitted effect of over 35% in size)
Retinoic acid receptor RXR-alpha (Homo sapiens), sequence (P19793 whole entry, looked up): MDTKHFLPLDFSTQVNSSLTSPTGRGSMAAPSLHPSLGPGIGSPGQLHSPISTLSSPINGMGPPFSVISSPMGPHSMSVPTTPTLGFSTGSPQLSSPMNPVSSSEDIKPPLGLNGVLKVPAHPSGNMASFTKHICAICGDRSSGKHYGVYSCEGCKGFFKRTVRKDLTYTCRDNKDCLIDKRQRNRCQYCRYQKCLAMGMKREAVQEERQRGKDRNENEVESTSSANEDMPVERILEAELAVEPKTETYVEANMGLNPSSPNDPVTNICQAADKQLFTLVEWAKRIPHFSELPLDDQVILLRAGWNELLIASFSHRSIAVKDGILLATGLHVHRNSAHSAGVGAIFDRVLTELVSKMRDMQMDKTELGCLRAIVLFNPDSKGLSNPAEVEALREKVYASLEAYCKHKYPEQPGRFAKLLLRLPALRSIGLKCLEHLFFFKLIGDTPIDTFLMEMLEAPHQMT
In short: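 16 hr incubation of compound-treated RXR-alpha-UAS-bla HEK 293T cells (2% charcoal-stripped FBS, 37 C) preceded a 2 hr room-temperature LiveBLAzer FRET substrate step and blue/green fluorescence measurement.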

[9] = qHTS assay to identify small molecule agonists of the RXR signaling pathway - cell viability counter screen (AID 1159529); note: nearly all actives have a fitted effect of over 50% in size; note: potency is the fitted concentration of half-maximal effect
In short: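 In this parallel viability measure, GeneBLAzer RXR-alpha HEK 293T cells (2% charcoal-stripped FBS) were given a 5 hr preincubation, treated with compounds 16 hr at 37 C, and read by CellTiter-Glo luminescence.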

[10] = qHTS assay to identify small molecule antagonists of the retinoid acid receptor (RAR) signaling pathway - cell viability counter screen (AID 1159551); note: % is set by controls: 0 for no effect and ±100 for the full control effect; nearly all actives have a fitted effect of over 35% in size
In short: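 Cytotoxicity counter screen in C3RL4 cells: 6 h compound exposure with 1 uM retinol (final), viability from cellular ATP by luminescence.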

[11] = qHTS assay to identify small molecule antagonists of the retinoic acid receptor (RAR) signaling pathway (AID 1159552; note: nearly all actives have a fitted effect of over 50% in size; note: potency is the fitted concentration of half-maximal effect)
In short: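 C3RL4 RARE-luc cells, overnight plating; retinol 1 uM final added right after compound; 6 hr 37 C; luciferase read at 30 min RT.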

[12] = qHTS assay to identify small molecule agonists of the retinoic acid receptor (RAR) signaling pathway (AID 1159553); note: % is set by controls: 0 for no effect and ±100 for the full control effect
In short: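 Agonist activity was scored in C3RL4 cells bearing a retinoic acid response element luciferase construct. Cells were treated with compounds for 6 hr at 37 C, and luciferase signal was measured as luminescence.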

[13] = qHTS assay to identify small molecule antagonists of the estrogen related receptor (ERR) signaling pathway - cell viability counter screen (AID 1224818);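 note: series mostly up to about 46 µM; viability measured after 17.5 h of compound exposure; % is set by controls: 0 for no effect and ±100 for the full control effect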
In short: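 Cells carrying the ERR pathway reporter were seeded and incubated for 6 hours before compound addition. After a 17.5-hour exposure at 37 C, live-cell protease activity was measured by CellTiter-Fluor fluorescence following 30 minutes of incubation.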

[14] = qHTS assay to identify small molecule antagonists of the estrogen related receptor signaling pathway with the pleiotropic PPARgamma coactivator (PGC) cell viability counter screen (AID 1224822;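 note: series mostly up to about 46 µM; viability read after 17.5 h compound exposure; % is set by controls: 0 for no effect and ±100 for the full control effect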)
In short: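 Seed PGC/ERR cells (2,000/well); incubate 6 h at 37 C/5% CO2; pin-transfer compounds in DMSO; incubate 17.5 h at 37 C; add CellTiter-Fluor; after 30 min read fluorescence.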

[15] = qHTS assay to identify small molecule agonists of the vitamin D receptor (VDR) signaling pathway - cell viability counter screen (AID 743224); note: nearly all actives have a fitted effect of over 50% in size; note: potency is the fitted concentration of half-maximal effect
In short: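 Viability is measured in the same wells as the VDR-bla reporter assay: after 16 h compound treatment and 2 h substrate loading, CellTiter-Glo is added and luminescence read 30 min later.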

[16] = qHTS assay to identify small molecule antagonists of the retinoid-related orphan receptor gamma (ROR-gamma) signaling pathway - cell viability counter screen (AID 1159520)
In short: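 Tet-on ROR gamma CHO cells were given compounds for 2 hr, then doxycycline hyclate at 1 uM final, and incubated 16 hr at 37 C. Viability was measured as ATP content by CellTiter-Glo luminescence.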

COc1ccc(Cc2nccc3cc(OC)c(OC)cc23)cc1OC
active: Potency [5] 4.22 µM
inactive: Potency [1] | Potency [2] | Potency [3] | Potency [4] | Potency [6] | Potency [7] | Potency [8] | Potency [9] | Potency [10] | Potency [11] | Potency [12] | Potency [13] | Potency [14]

c1ccc2nc(N3CCNCC3)ccc2c1
inactive: Potency [15] | Potency [1] | Potency [2] | Potency [3] | Potency [4] | Potency [16] | Potency [7] | Potency [10] | Potency [11] | Potency [12]

CCCC[N+]1(C)CCCC1 (tested in a mixture with another compound)
inactive: Potency [15] | Potency [1] | Potency [2] | Potency [3] | Potency [4] | Potency [16] | Potency [6] | Potency [7] | Potency [8] | Potency [9] | Potency [10]

COP(=S)(OC)Oc1nc(Cl)c(Cl)cc1Cl
inactive: Potency [15] | Potency [1] | Potency [2] | Potency [3] | Potency [4] | Potency [16] | Potency [9] | Potency [10] | Potency [11] | Potency [12]

CC(=O)O.CC(=O)O.CC(=O)O.CC(=O)O.CC(=O)O.CC(=O)O.CC(=O)O.O.O.[Cr].[Cr].[Cr]
inactive: Potency [15] | Potency [1] | Potency [2] | Potency [3] | Potency [4] | Potency [16] | Potency [6] | Potency [7] | Potency [8] | Potency [9] | Potency [10]

CCCCn1cc[n+](C)c1 (tested in a mixture with another compound)
inactive: Potency [15] | Potency [1] | Potency [2] | Potency [3] | Potency [4] | Potency [16] | Potency [6] | Potency [7] | Potency [8] | Potency [9] | Potency [10]

ClSC(Cl)(Cl)Cl
inactive: Potency [1] | Potency [2] | Potency [3] | Potency [4] | Potency [5] | Potency [6] | Potency [8] | Potency [9] | Potency [10] | Potency [11]

CSC(=O)c1c(C(F)F)nc(C(F)(F)F)c(C(=O)SC)c1CC(C)C
active: Potency [15] 43.4 µM | Potency [5] 54.2 µM
inactive: Potency [2] | Potency [3] | Potency [4] | Potency [6] | Potency [7] | Potency [10]

CC(=O)[O-].CC(=O)[O-].CC(=O)[O-].[Sb+3]
inactive: activity change, negative = cytotoxicity [15] -16.2% [at 5.95 µM] | viability change, negative = cytotoxic [1] 0.879% [at 6.95 µM] | activity, negative = cytotoxic [2] -2.51% [at 6.95 µM] | activation [3] 3.53% [at 6.95 µM] | activity change, negative = cytotoxicity [4] -11.4% [at 6.95 µM] | activity, negative = cytotoxicity [16] 1.09% [at 3.27 µM] | viability change, negative = cytotoxic [6] -1.02% [at 2.72 µM] | activation [7] -1.15% [at 2.72 µM] | activation [8] -1.11% [at 2.71 µM] | activity change, negative = cytotoxicity [9] 2.3% [at 2.72 µM] | activity change, negative = cytotoxicity [10] 3.99% [at 3.27 µM]

O=c1[nH]c(Cl)c(Cl)cc1Cl
inactive: Potency [15] | Potency [1] | Potency [2] | Potency [3] | Potency [4] | Potency [16] | Potency [6] | Potency [7] | Potency [10] | Potency [11]

Oc1cccc(Cl)c1Cl
inactive: Potency [15] | Potency [1] | Potency [2] | Potency [3] | Potency [4] | Potency [16] | Potency [6] | Potency [10] | Potency [11] | Potency [12]
active: Potency [9] 49.2 µM

Cc1ccccc1OP(=O)(Oc1ccccc1C)Oc1ccccc1C
inactive: Potency [1] | Potency [2] | Potency [3] | Potency [4] | Potency [6] | Potency [10]
active: Potency [5] 54.7 µM

Cc1cc2c3c(c1)C(c1ccccc1)=N[C@@H](NC(=O)c1ccncc1)C(=O)N3CC2
inactive: Potency [15] | Potency [1] | Potency [2] | Potency [3] | Potency [4] | Potency [16] | Potency [6] | Potency [7] | Potency [9] | Potency [10] | Potency [11] | Potency [12]

CC(Cc1ccccc1)N(C)Cc1ccco1 (centres undefined)
inactive: Potency [15] | Potency [1] | Potency [2] | Potency [3] | Potency [4] | Potency [16] | Potency [8] | Potency [9] | Potency [10] | Potency [11] | Potency [12]

COC(=O)C(C)N(C(=O)c1ccco1)c1c(C)cccc1C (centres undefined)
inactive: Potency [1] | Potency [2] | Potency [3] | Potency [4] | Potency [16] | Potency [6] | Potency [7] | Potency [8] | Potency [9] | Potency [10] | Potency [12]

CNC(=O)/C=C(\C)OP(=O)(OC)OC
inactive: Potency [1] | Potency [2] | Potency [3] | Potency [4] | Potency [16] | Potency [6] | Potency [7] | Potency [9] | Potency [10]

CC(Cc1ccc(O)cc1)NCC(O)c1cc(O)cc(O)c1 (centres undefined)
inactive: Potency [2] | Potency [3] | Potency [4] | Potency [5] | Potency [6] | Potency [8] | Potency [9] | Potency [10] | Potency [12] | Potency [13] | Potency [14]

C[C@H]1[C@H](c2ccc(Cl)cc2)SC(=O)N1C(=O)NC1CCCCC1
active: Potency [5] 48.6 µM
inactive: Potency [2] | Potency [3] | Potency [4] | Potency [6] | Potency [7] | Potency [9] | Potency [10] | Potency [11] | Potency [12]

O=S1(=O)OCC2C(CO1)C1(Cl)C(Cl)=C(Cl)C2(Cl)C1(Cl)Cl (centres undefined)
inactive: Potency [2] | Potency [3] | Potency [4]
active: Potency [15] 49 µM | Potency [5] 19.3 µM | Potency [9] 43.6 µM

CC(=O)[O-].CC(=O)[O-].O.O.O.[Pb+2]
inactive: Potency [15] | Potency [1] | Potency [2] | Potency [4] | Potency [16] | Potency [6] | Potency [7] | Potency [8] | Potency [9] | Potency [10]
active: Potency [3] 0.0776 µM

CCOP(=O)(Sc1ccccc1)Sc1ccccc1
active: Potency [11] 48.6 µM
inactive: Potency [15] | Potency [1] | Potency [2] | Potency [3] | Potency [4] | Potency [5] | Potency [6] | Potency [9] | Potency [10] | Potency [12]

CCCCN(CCCC)C(=S)S
inactive: Potency [15] | Potency [1] | Potency [2] | Potency [3] | Potency [4] | Potency [16] | Potency [6] | Potency [8] | Potency [9] | Potency [10] | Potency [11]

CC[N+]1(CC)CCC(OC(=O)C(O)(c2ccccc2)c2ccccc2)C1 (centres undefined)
inactive: Potency [15] | Potency [1] | Potency [2] | Potency [3] | Potency [4] | Potency [16] | Potency [6] | Potency [7] | Potency [8] | Potency [9] | Potency [10] | Potency [12]
